Reference: PMC7819943, “Rice protein-binding microarrays: a tool to detect cis-acting elements near promoter regions in rice”
The full ranking holds about 39,000 sequences; the median of “fluorescence intensity (a.u.)” is about 4,300, and the highest 2% start at about 39,000. The sample as a whole holds a higher share of the highest values than the screen did.

target: T1, OsSMF1 (Oryza sativa, UniProt Q6ZLB0 1-436); test: protein-binding microarray (RPBM); PBS, 2% BSA, 51.3 ng/ul salmon testes DNA, 50 uM zinc acetate, 200 nM TF, 25 C, 1 h; high values mean tight binding; conditions: protein: recombinant; tags: N-terminal polyhistidine and DsRed monomer fusion (pET32a); chain copies: 2; label: CyDye5-dUTP incorporated in the synthesized complementary strand; 3' TTTTT single-stranded linker to array surface; dsDNA, one strand shown
T1 sequence: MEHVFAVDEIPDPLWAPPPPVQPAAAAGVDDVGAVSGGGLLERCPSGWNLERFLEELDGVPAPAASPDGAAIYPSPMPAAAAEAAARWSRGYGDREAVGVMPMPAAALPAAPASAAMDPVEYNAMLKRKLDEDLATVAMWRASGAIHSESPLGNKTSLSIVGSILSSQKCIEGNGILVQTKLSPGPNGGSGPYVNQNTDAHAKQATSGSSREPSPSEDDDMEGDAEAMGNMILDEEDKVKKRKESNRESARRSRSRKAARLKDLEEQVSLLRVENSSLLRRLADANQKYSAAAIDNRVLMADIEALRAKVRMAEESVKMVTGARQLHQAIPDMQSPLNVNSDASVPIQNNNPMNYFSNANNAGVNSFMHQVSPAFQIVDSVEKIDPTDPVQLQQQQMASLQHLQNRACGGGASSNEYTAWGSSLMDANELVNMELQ
Summary of the method: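 Ni–NTA purification followed expression in E. coli BL21-CodonPlus of transcription factors fused N-terminally to a polyhistidine tag and DsRed. At 200 nM in PBS with 2% BSA, salmon testes DNA and 50 µM zinc acetate, the protein was incubated for 1 h at 25 °C with a custom Agilent array that had been primer-extended with Cy5-dUTP and blocked with 2% BSA. After washing, the array was read on an Axon 4000B scanner. The binding signal is per-feature fluorescence intensity in arbitrary units.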

Row | Sequence | binding signal
1 | TATGACTAATCATGGACTAATTAGGCTCAAAAGATTCGTCCGGAGTCACCTAGTGCAG | 33200 fluorescence intensity (a.u.)
2 | TTAGTATGTGATTAATTTAGTATTAATTATTTAACTATAACGGAGTCACCTAGTGCAG | 31900 fluorescence intensity (a.u.)
3 | CATTCCTCTCTTTCCCCTCATCCCTATAAATCCAACATTTCGGAGTCACCTAGTGCAG | 3440 fluorescence intensity (a.u.)
4 | ACGCGCGGGCGTGGCTGACGTGGCCCGGAGAAGGCGGAGGCGGAGTCACCTAGTGCAG | 5770 fluorescence intensity (a.u.)
5 | ATCGTCGTCGCCGCCGCCTCCCATGTCGTTGCTGTCGCCGCGGAGTCACCTAGTGCAG | 3240 fluorescence intensity (a.u.)
6 | TGTTCTAACAATAGCATTTCTTGCATTTAACTATGTTCCTCGGAGTCACCTAGTGCAG | 52900 fluorescence intensity (a.u.)
7 | GGTTTAACCGTTTGGTAGCTGACATGTGCGCCTGGGCATACGGAGTCACCTAGTGCAG | 3380 fluorescence intensity (a.u.)
8 | TTTTGCTTAGCTGTTCTGTAATTGTCGATTTGAATTGGATCGGAGTCACCTAGTGCAG | 3500 fluorescence intensity (a.u.)
9 | TTGAGATATAATTGCTACGTAAGTGCCACGTCAATGCCACCGGAGTCACCTAGTGCAG | 21400 fluorescence intensity (a.u.)
10 | GCGAAGCAACATGCTGCTGCTCAAGAGGAGGAAGATGGTGCGGAGTCACCTAGTGCAG | 3350 fluorescence intensity (a.u.)
11 | TGTTCCTCCACGTCGCTCCGCCGCTCCGCCCGCCTTGCTTCGGAGTCACCTAGTGCAG | 5090 fluorescence intensity (a.u.)
12 | CACTTGATGAGCTCCTCTCCATGTCCTCAAACGTACTGAACGGAGTCACCTAGTGCAG | 25100 fluorescence intensity (a.u.)
13 | AAAGCCAAACAAGTGTCCAAACGGCTAGGAGTCAACCTCGCGGAGTCACCTAGTGCAG | 41200 fluorescence intensity (a.u.)
14 | TTTATGGATAGAAGATGCACCGGCCAGGTCATGAAGATCACGGAGTCACCTAGTGCAG | 4050 fluorescence intensity (a.u.)
15 | CATATATGGACAGGCAACGGCATGTCGTGTTCGTACAAATCGGAGTCACCTAGTGCAG | 3190 fluorescence intensity (a.u.)
16 | GAAGATAGTACTAACTATATTTTGTAACGGAGAGATTGTTCGGAGTCACCTAGTGCAG | 4130 fluorescence intensity (a.u.)
17 | CGCCGCGAAGGCGCGAAGCCCCGTCACCGCGCGCGCGCGCCGGAGTCACCTAGTGCAG | 5540 fluorescence intensity (a.u.)
18 | AGATCCCGAATTCGTGCCACGTGATCTGCCGTCGTGTATTCGGAGTCACCTAGTGCAG | 6050 fluorescence intensity (a.u.)
19 | ATGCATGGTATGTCACGTTGTGACTTGCCTACACTAAAGCCGGAGTCACCTAGTGCAG | 4520 fluorescence intensity (a.u.)
20 | TCCCCACCCTCCTCCGCAAGCCACGCCTCTCCCCAAAGTTCGGAGTCACCTAGTGCAG | 65500 fluorescence intensity (a.u.)
21 | GCTGCTCTCTCTCTCTCTCTCTCCCATCTCGTCCTCGCTTCGGAGTCACCTAGTGCAG | 19400 fluorescence intensity (a.u.)

Row | Sequence | binding signal
22 | TCTTCATGTAGTCAGCATACATCTGTCACAGCCACAGACACGGAGTCACCTAGTGCAG | 4480 fluorescence intensity (a.u.)
23 | TTGTCGCAGGTTGCTGACTGTTCCTCGAGGGAGTTCTCGGCGGAGTCACCTAGTGCAG | 6980 fluorescence intensity (a.u.)
24 | CGCTGCTGCCGTCACAGAAGGTGCTGACATGGCCTGGGGTCGGAGTCACCTAGTGCAG | 7520 fluorescence intensity (a.u.)
25 | CCGTTGCCGCGCCGTGGACCGACAGCCACTGACGTCACCCCGGAGTCACCTAGTGCAG | 18600 fluorescence intensity (a.u.)
26 | TCTCTCTTCACGGGAGGGCAGTGTGGTTTTGGTCGGATTCCGGAGTCACCTAGTGCAG | 3530 fluorescence intensity (a.u.)
27 | CCCTCCCTCCGCCTCCGCCCATCCAATTTCTTACCCCGTTCGGAGTCACCTAGTGCAG | 3230 fluorescence intensity (a.u.)
28 | CCTACACTGAAGTTAAGCAGATCTTCCAGGCCTCGTGTTTCGGAGTCACCTAGTGCAG | 43800 fluorescence intensity (a.u.)
29 | AATTTCAGTACTCAGTTCATTAAATTAATTAAAGAAAGGCCGGAGTCACCTAGTGCAG | 51100 fluorescence intensity (a.u.)
30 | GATGGGCCCACCCGTCATCCACACGAGGGCCACGCCTTGCCGGAGTCACCTAGTGCAG | 3380 fluorescence intensity (a.u.)
31 | TTCTATTCTCCCAAAATTCCTATAGAACGAGATATTCCATCGGAGTCACCTAGTGCAG | 22200 fluorescence intensity (a.u.)
32 | AGCTATCATGTAAGCGTCACGTCAATGCGATGCAGGGGCGCGGAGTCACCTAGTGCAG | 4630 fluorescence intensity (a.u.)
33 | GATGTACTCGAGTATCTTCCCCTTCCTAGTTCCTTCCCTTCGGAGTCACCTAGTGCAG | 13900 fluorescence intensity (a.u.)
34 | GTGTGAGGTTCATGCTGGGCGGTGACGCGACGGCGGAGACCGGAGTCACCTAGTGCAG | 6730 fluorescence intensity (a.u.)
35 | GTTTTGGCTGACGTGGCGCCTACGTGGTTTGTTTGACCTACGGAGTCACCTAGTGCAG | 37300 fluorescence intensity (a.u.)
36 | TATTTGGTTTTGTAGGGGTTGGTTTGGGAAAATTGGAAAGCGGAGTCACCTAGTGCAG | 4240 fluorescence intensity (a.u.)
37 | TGTTTGTAAAGTAGAGCGTGCATGTGTGCGTTCTTAAGGTCGGAGTCACCTAGTGCAG | 3590 fluorescence intensity (a.u.)
38 | CCAAAATGAGTTGAAATGAATTTTGTATGCATTTTATAAACGGAGTCACCTAGTGCAG | 6000 fluorescence intensity (a.u.)
39 | ATCTCCATCGCTGGCGACGGCGAGCATCGCATCGCATCGCCGGAGTCACCTAGTGCAG | 3150 fluorescence intensity (a.u.)
40 | TTAGTTGTTCTTGTTCTCTTGGTTGGGACGTGGAGAGTTGCGGAGTCACCTAGTGCAG | 3440 fluorescence intensity (a.u.)
41 | TCAGCTGGCATGCATGGCAACATATATATGGCTGGAAGTACGGAGTCACCTAGTGCAG | 40000 fluorescence intensity (a.u.)
42 | TATTAATTTCCAAATAAATTGCTATGTCAATGCCACGTCACGGAGTCACCTAGTGCAG | 40900 fluorescence intensity (a.u.)
